Rows were chosen to be rich in hits. Some 3.4% of all compounds tested hit in one or more screens of this group.
GPR151 activ: activators of human GPR151, primary screen, cell-based, PathHunter beta-arrestin, luminescence; PathHunter beta-arrestin GPR151 cells; activation, % at 11.2 µM; hit rate 1% among 650,000; in the data active = activation above about 4.9%;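 also: 0% = median of compound wells and 100% = cells with positive control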
TEAD-YAP inh: TEAD-YAP interaction inhibition, primary screen, TEAD-YAP interaction inhibitor project, luminescence, HEK-TIYL cells; TEAD-Gal4/YAP UAS-luciferase luminescence; inhibition, % at 9.12 µM; hit rate 1.4% among 640,000; AID 1259422, 2018; in the data active = inhibition above about 32%;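 also: 0% = median of test compound wells and 100% = reference inhibitor wells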
FBW7 act: FBW7 E3 ligase activators, primary screen, biochemical, AlphaScreen, human; F-box/WD repeat-containing protein 7 (Homo sapiens), Q969H0; AlphaScreen FBW7–phospho-cyclin E peptide binding, activator screen; normalized activity (activation), % at 26.1 µM; hit rate 0.13% among 650,000; AID 1259310, 2017; in the data active = normalized activity above about 1.9%;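 also: purified mutant Fbw7 with reduced substrate affinity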
MITF primary: MITF inhibitors, primary screen, biochemical, AlphaScreen, human. Microphthalmia-associated transcription factor (Homo sapiens), O75030. AlphaScreen MITF homodimerization, bead proximity signal. inhibition, % at 2.6 µM. hit rate 0.91% among 650,000. AID 1259374, 2018; in the data active = inhibition above about 50%;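 also: 0% = vehicle wells with protein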
Target sequence (O75030 whole entry, looked up): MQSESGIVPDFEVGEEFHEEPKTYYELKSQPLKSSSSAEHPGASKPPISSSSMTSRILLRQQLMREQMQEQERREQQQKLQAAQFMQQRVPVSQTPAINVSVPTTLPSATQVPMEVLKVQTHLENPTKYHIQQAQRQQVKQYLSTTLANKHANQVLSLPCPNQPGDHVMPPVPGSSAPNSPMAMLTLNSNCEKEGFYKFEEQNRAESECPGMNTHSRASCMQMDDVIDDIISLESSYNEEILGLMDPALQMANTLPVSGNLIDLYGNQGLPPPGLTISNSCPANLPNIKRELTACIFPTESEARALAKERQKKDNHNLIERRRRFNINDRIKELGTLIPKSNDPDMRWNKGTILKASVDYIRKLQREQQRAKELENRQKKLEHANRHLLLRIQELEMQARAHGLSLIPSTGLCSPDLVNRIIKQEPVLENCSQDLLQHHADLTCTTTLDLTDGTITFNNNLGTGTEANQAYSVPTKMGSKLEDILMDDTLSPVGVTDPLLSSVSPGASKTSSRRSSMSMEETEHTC
MITF inh conf: MITF inhibitors, retest of hits, confirmation, biochemical, AlphaScreen, triplicate. AlphaScreen MITF homodimerization, biotin/His-MITF beads. shares compounds with MITF primary. hit rate 16% among 4,700. inhibition, % at 2.6 µM;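 active = inhibition above a cutoff derived from the DMSO control wells, cut at about 28% in these data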;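 also: 0% = MITF dimer wells with DMSO only; inhibitors lower the bead chemiluminescence by keeping MITF from dimerizing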
AlphaScreen DR: AlphaScreen optical interference compounds, dose response, counter-screen, biochemical, HTS. shares compounds with MITF primary. AlphaScreen optical interference counterscreen, cell-free. IC50, µM. hit rate 6% among 480. AID 1259373, 2018; call rule not given here
AlphaScreen intf2: AlphaScreen optical interference compounds, counter-screen for MITF inhibitor project, biochemical, triplicate; shares compounds with MITF primary; LysRS AlphaScreen counterscreen, signal interference; inhibition, % at 2.6 µM; hit rate 7.6% among 4,700; AID 1259376, 2018;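 active = inhibition above a cutoff derived from the DMSO control wells, cut at about 30% in these data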
Numbers without * were called inactive; / = not tested or not shown.

SMILES | GPR151 activ | TEAD-YAP inh | FBW7 act | MITF primary | MITF inh conf | AlphaScreen intf2 | others
Cc1cc(C)cc(OCC(=O)OCc2c(C)noc2C)c1 | 2 | -1 | 0 | 9 | / | /
O=S(=O)(c1ccccc1)N1CCN(CC(O)COCc2ccco2)CC1 (configuration not stated) | -2 | 1 | 0 | 94* | 17 | 1
N#C/C(=C\c1cn(-c2ccccc2)nc1-c1ccccc1)C(=O)O | -1 | 4 | 0 | 4 | / | /
CCc1nc(NCCCCCO)c2nnn(Cc3ccccc3F)c2n1 | 1 | 12 | 0 | 59* | 6 | 15
Cc1cc(OCCCN2CCNCC2)cc(C(C)C)c1 | -1 | -4 | 0 | 38 | / | /
COc1ccc(CN2CCN(Cc3ccncc3)CC2)c(OC)c1OC | 0 | 10 | 0 | 62* | -2 | -1
O=[N+]([O-])c1c(Cl)cc(O)c2c1C1C=CCC1C(c1ccc(Cl)cc1)N2 (configuration not stated) | 1 | 14 | 0 | 32 | / | /
CCCOc1ccccc1C(=O)Nc1nnc(SCC)s1 | -2 | -4 | 1 | 67* | 20 | 12
CC(=O)N1CCN(C(=O)COc2ccc(Br)cc2)CC1 | -1 | -2 | 1 | 53* | 10 | 9
O=C(CSc1nc2c(c(=O)n1CCc1ccccc1)SCC2)N1CCCCC1 | 1 | 4 | 0 | -4 | / | /
CS(=O)(=O)N1CCN(Cc2nc3ccccc3[nH]2)CC1 | -1 | 0 | 0 | 72* | 8 | 12
COc1ccc(C(=O)N/N=C(/C)CC(=O)Nc2ccccn2)cc1OC | 1 | -4 | 1 | 60* | 4 | 13
O=C(NC1CCCCC1)c1nn2c(c1Br)NC(c1cccs1)CC2C(F)(F)F (configuration not stated) | 1 | -1 | 0 | 60* | -9 | -9
COc1ccccc1NC(=O)c1n[nH]c(=O)c2ccccc12 | 0 | 3 | 0 | -1 | / | /
Cc1ccc2nc(Cl)c3cc(C(=O)N4CCN(C)CC4)sc3c2c1 | 0 | -4 | 0 | 8 | / | /
O=[N+]([O-])c1ccccc1/C=C/CN1CCN(Cc2ccc3c(c2)OCO3)CC1 | 0 | 10 | 0 | 59* | -2 | 0
Cc1cccc(-n2c(O)c(C=Nc3ccccc3I)c(=O)[nH]c2=O)c1 | -1 | 15 | 1 | 5 | / | /
Cc1ccc2c(CC(=O)OCC(=O)NC(N)=O)coc2c1 | 1 | 7 | 0 | -3 | / | /
CC1CCCC(N2CCN(Cc3cccc([N+](=O)[O-])c3)CC2)C1 (configuration not stated) | -1 | -1 | 0 | 75* | 6 | -4
COc1ccc(NC(=O)c2sc3ncn(CC(=O)N4CCCCC4)c(=O)c3c2C)cc1Cl | -1 | 2 | 0 | -1 | / | /
COc1ccc(C(C)=O)cc1CSc1nc(NC2CCCCC2)c2ccccc2n1 | 1 | -2 | 0 | 80* | 0 | -1
COc1ccc(CN2CCN(Cc3ccc(C(F)(F)F)cc3)CC2)c(OC)c1OC | -1 | 1 | 0 | 78* | 10 | 14
O=C(NCC(c1cccnc1)N1CCN(c2ccc(F)cc2)CC1)c1cccs1 (configuration not stated) | 0 | 2 | 0 | 21 | / | /
O=C(Nc1ccc(-c2cn3ccccc3n2)cc1)c1ccccc1 | -6 | -25 | 1 | 19 | / | /
CCc1ccc(CN(C)CCc2ccccn2)cc1 | -1 | -7 | 1 | 89* | -6 | 2
SMILES | GPR151 activ | TEAD-YAP inh | FBW7 act | MITF primary | MITF inh conf | AlphaScreen intf2 | others
COCC(C)n1c(C)cc(C(=O)COC(=O)c2oc3ccccc3c2C)c1C (configuration not stated) | -1 | 0 | 0 | 5 | / | /
c1ccc(C2CCC(N3CCN(Cc4cccnc4)CC3)CC2)cc1 (configuration not stated) | -1 | 2 | 0 | 65* | -10 | 12
CC1(C)CC(N2CCOCC2)=CC(=[N+]2CCOCC2)C1 | 0 | 4 | 0 | -9 | / | /
COCCn1c2ccccc2n2c(=O)n(CC(=O)N(C)C3CCCCC3)nc12 | -1 | 16 | 1 | 1 | / | /
COc1cc(CN2CCN(Cc3ccccc3Br)CC2)cc2c1OCO2 | -1 | 1 | 0 | 73* | 8 | 14
Cn1nnc(-c2ccc(Nc3nccc(-c4ccc5nc(C6CC6)[nH]c(=O)c5c4)n3)cc2)n1 | 2 | 4 | 1 | 63* | 39* | -22 | AlphaScreen DR=>6.5
Cc1cccc(C2=N/C(=C\c3cccc(F)c3)C(=O)O2)c1 | 0 | 10 | 0 | 11 | / | /
O=C(CSc1nnnn1C1CCCCC1)c1ccccc1 | 0 | -1 | 0 | 5 | / | /
COc1cc(CN2CCN(Cc3cc(OC)c4c(c3)OCO4)CC2)cc2c1OCO2 | 1 | -4 | 0 | 54* | 15 | 24
O=C(Nc1ccc(Cl)cn1)c1ccccc1Cl | -4 | -69 | 0 | 6 | / | /
CCOC(=O)C1(Cc2cccc(Cl)c2)CCCN(C(=O)CCn2cccn2)C1 (configuration not stated) | 1 | -72 | 0 | 2 | / | /
COc1ccc(C(=O)NNc2cc(C)nc3c(C)cccc23)cc1 | -1 | 10 | 0 | 13 | / | /
c1ccc(-c2ccc(OCCCCn3cncn3)cc2)cc1 | 1 | -51 | 0 | 55* | 37* | 7 | AlphaScreen DR=>6.5
COc1cc(OC)c(NC(=O)c2sc3ncn(CC(=O)Nc4cccc(C(F)(F)F)c4)c(=O)c3c2C)cc1Cl | 0 | 3 | 0 | 20 | / | /
CN(CCOc1ccc(Cl)cc1)CN1C(=O)NC2(CCCCC2)C1=O | -1 | 0 | 0 | 6 | / | /
COC(=O)Cc1c(C)c2ccc(OCC(=O)OCc3ccccc3)cc2oc1=O | -2 | -5 | 0 | 5 | / | /
Cc1cc(=O)n(C)c(=O)n1CCCCCCNCc1ccccc1 | 0 | 4 | 0 | 77* | -8 | -6
O=C(NC1CCCC1)C1c2ccccc2Oc2ccccc21 | 0 | -2 | 0 | 76* | -2 | -6
CCOC(=O)c1c(NC(=O)c2ccc([N+](=O)[O-])cc2)sc(C(=O)Nc2ccc(C)c(Cl)c2)c1C | 2 | 2 | 0 | 16 | / | /
COc1ccccc1Cc1nc2ccccc2nc1SCC(=O)Nc1ccc(OC)c(OC)c1 | 4 | -26 | 0 | 73* | 4 | -6
COc1cccc(NC(=S)N(Cc2ccc(F)cc2)C2CCCCC2)c1 | -1 | -6 | 0 | -9 | / | /
S=C(Nc1ccc(Oc2ccccc2)cc1)N(Cc1cccs1)C1CCCC1 | 0 | -5 | 0 | 6 | / | /
Cc1cc(=O)c2cc([N+](=O)[O-])ccc2[nH]1 | -1 | 6 | 0 | -1 | / | /
OCCN1CCN(Cc2cccc(Oc3ccc(Cl)cc3)c2)CC1 | 0 | 8 | 0 | -10 | / | /
O=C(CCC1CCCCC1)Nc1nc2ccccc2s1 | 1 | -32 | 0 | 92* | 7 | 11

Compound activity: PubChem, The Scripps Research Institute Molecular Screening Center
